CYP2C19 inhib – blocks human cytochrome P450 2C19. P33261. CYP2C19 Supersomes, luciferin-H EGE luminescence, 30 min. inhibition, % at 5 µM. 96,000 tested, 21% active. AID 778;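 active = CYP2C19 inhibition above a set limit at 5 µM in the primary screen, cut at about 50% in these data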
CYP2C9 activ – increases human cytochrome P450 2C9 activity; P11712; recombinant CYP2C9, luciferin-H conversion, luminescence; stronger effect = higher value; factor 1 = untreated enzyme, 0 = blocked; activation factor at 5 µM; 96,000 tested, 1.4% active; AID 1024;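 active = activation factor of 2 or more for CYP2C9 at a 5 µM dose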
Target sequence (P11712 whole entry, looked up): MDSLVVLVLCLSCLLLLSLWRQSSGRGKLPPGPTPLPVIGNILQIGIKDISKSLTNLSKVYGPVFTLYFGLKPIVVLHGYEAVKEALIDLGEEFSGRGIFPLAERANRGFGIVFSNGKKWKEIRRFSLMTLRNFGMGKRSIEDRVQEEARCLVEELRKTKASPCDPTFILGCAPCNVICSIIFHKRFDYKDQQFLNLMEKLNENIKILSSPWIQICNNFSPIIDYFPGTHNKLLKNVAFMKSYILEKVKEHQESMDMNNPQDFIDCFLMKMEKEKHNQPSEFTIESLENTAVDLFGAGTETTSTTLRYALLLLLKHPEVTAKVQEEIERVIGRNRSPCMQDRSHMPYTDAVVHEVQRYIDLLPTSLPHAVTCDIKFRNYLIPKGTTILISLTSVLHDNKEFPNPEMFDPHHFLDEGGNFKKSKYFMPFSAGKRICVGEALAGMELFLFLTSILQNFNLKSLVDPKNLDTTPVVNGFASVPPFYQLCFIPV
CYP2C19 act – activators of human cytochrome P450 2C19; P33261; 96,000 tested, under 10 active; recombinant CYP2C19, luciferin-H EGE luminescence; stronger effect = higher value; 0 = fully inhibited enzyme, 1 = untreated enzyme; activation factor at 5 µM;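 active = activation factor of at least 2 at 5 µM in the primary screen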
CYP2C9 inh – human CYP2C9 inhibition | CYP2C9 Supersomes, luciferin-H conversion, luminescence | inhibition, % at 5 µM | 96,000 tested, 20% active | AID 777;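 active = blocking of liver enzyme CYP2C9 beyond about 50% at 5 µM, limit read from the data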
Measles CPE – protection of cells from measles virus; Measles virus-infected cells, CPE protection, absorbance; protection (pct of control), % at 4 µM; 140,000 tested, 1.5% active; AID 841; in the data active = protection mostly above about 24%, no sharp cut-off; inactive = mostly below about 26%
A number is an active result. Most compounds without a hit are left out; they make up all but 22% or so of the library.

For CCN(CC(=O)Nc1ccc2c(c1)OC(F)(F)O2)Cc1nc2ccccc2c(=O)[nH]1 the results were CYP2C19 inhib 88, CYP2C9 activ inactive, CYP2C19 act inactive, CYP2C9 inh 92 and Measles CPE inactive.
`CCCCNS(=O)(=O)c1ccc(NC(=O)c2c(-c3ccccc3Cl)noc2C)cc1` gave CYP2C19 inhib 83, CYP2C9 activ inactive, CYP2C19 act inactive, CYP2C9 inh 100 and Measles CPE inactive.
Screening COc1cc2c3c(c1)/C(=C1/SC(NC(C)=O)=NC1=O)C(=O)N3C(C)(C)C=C2C returned CYP2C19 inhib inactive, CYP2C9 activ inactive, CYP2C19 act inactive, CYP2C9 inh inactive and Measles CPE inactive.
For Clc1ccc(SCCn2ccnc2)cc1 the results were CYP2C19 inhib 90, CYP2C9 activ inactive, CYP2C19 act inactive, CYP2C9 inh 60 and Measles CPE inactive.
`CC1CCN(c2nc3c(c(=O)n(C)c(=O)n3C)n2CCSc2ncccn2)CC1` gave CYP2C19 inhib inactive, CYP2C9 activ inactive, CYP2C19 act inactive and CYP2C9 inh inactive.
For O=c1oc(-c2ccccc2)nc2sc3c(c12)CCC3 the results were Measles CPE inactive.
`CCn1nc(C)c(NC(=O)c2ccc(Br)o2)c1C` gave Measles CPE inactive.
`COCCNC(=O)C(OC(=O)c1ccco1)c1ccccc1OC` (stereo unspecified) gave CYP2C19 inhib inactive, CYP2C9 activ inactive, CYP2C19 act inactive, CYP2C9 inh inactive and Measles CPE inactive.
O=C(c1cc(-c2ccco2)on1)N1CCCc2ccccc21 was read as CYP2C19 inhib inactive, CYP2C9 activ 2.5, CYP2C19 act inactive, CYP2C9 inh inactive and Measles CPE inactive.
Screening O=S(=O)(c1ccc(Br)s1)N1CCN(c2ccccn2)CC1 returned CYP2C19 inhib 99.4, CYP2C9 activ inactive, CYP2C19 act inactive, CYP2C9 inh 98.1 and Measles CPE inactive.
For O=C(Cn1c(SCC(=O)NC2CCCC2)nnc1-c1ccncc1)Nc1ccc2c(c1)OCO2 the results were CYP2C19 inhib 91, CYP2C9 activ inactive, CYP2C19 act inactive, CYP2C9 inh 91 and Measles CPE inactive.
Cc1ccnc(NS(=O)(=O)c2ccc(NC(=O)c3c(-c4ccccc4Cl)noc3C)cc2)n1 was read as Measles CPE inactive.
`COc1ccccc1C1CC(c2ccccc2)Nc2ncnn21` (stereo unspecified) gave CYP2C19 inhib 87, CYP2C9 activ inactive, CYP2C19 act inactive, CYP2C9 inh inactive and Measles CPE inactive.
Screening O=C(NNC(=O)C1CCCO1)c1ccc(Br)cc1 (stereo unspecified) returned Measles CPE inactive.
For O=C(c1cc2c(s1)-c1ccccc1OC2)N1CCN(c2ccccc2)CC1 the results were CYP2C19 inhib 72.3, CYP2C9 activ inactive, CYP2C19 act inactive, CYP2C9 inh 71.3 and Measles CPE inactive.
`Cc1ccc(C(=O)CNc2ccc(Br)cc2)cc1` gave CYP2C19 inhib 75, CYP2C9 activ inactive, CYP2C19 act inactive, CYP2C9 inh inactive and Measles CPE inactive.
`CCN(CC)S(=O)(=O)c1cccc(-c2nnc(-c3ccc(C)cc3)o2)c1` gave CYP2C19 inhib inactive, CYP2C9 activ inactive, CYP2C19 act inactive, CYP2C9 inh inactive and Measles CPE inactive.
`c1ccc2c(c1)[nH]c1nc3nncn3nc12` gave CYP2C19 inhib inactive, CYP2C9 activ inactive, CYP2C19 act inactive, CYP2C9 inh inactive and Measles CPE inactive.
CCOC(=O)c1c(C=O)c(C)n(Cc2ccc(C)cc2)c1C was read as CYP2C19 inhib 76.4, CYP2C9 activ inactive, CYP2C19 act inactive, CYP2C9 inh 95.8 and Measles CPE inactive.
Screening O=C(COc1c(Cl)cc(Cl)cc1Cl)c1ccc(Cl)cc1 returned Measles CPE inactive.
`Cc1cc(F)ccc1NCc1cccnc1` gave CYP2C19 inhib 50, CYP2C9 activ inactive, CYP2C19 act inactive, CYP2C9 inh inactive and Measles CPE inactive.
CCOc1ccc(S(=O)(=O)N(C)c2ccc(OCC(=O)NCc3ccco3)cc2)cc1 was read as CYP2C19 inhib 86, CYP2C9 activ inactive, CYP2C19 act inactive, CYP2C9 inh 100 and Measles CPE inactive.
For COc1ccc(-c2nc(-c3cccc(C(F)(F)F)c3)no2)cc1OC the results were CYP2C19 inhib inactive, CYP2C9 activ inactive, CYP2C19 act inactive, CYP2C9 inh inactive and Measles CPE inactive.
